Bioassay records as filed in PubChem BioAssay.
A549 tox – counter-screen for Nrf2 inhibitors: cytotoxicity in A549 cells; A549 ARE-Fluc cells, CellTiter-Fluor viability, 18-24 h; Potency, µM (titrated, usually from 46 µM), for the others: top-dose activity change, negative = cytotoxicity, actives largely listed as inhibitors; hit rate 0.16% among 390,000; further: on the % scale 0 is the no-effect control and ±100 the full control effect
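A549 ARE-Fluc cells in 5% FBS OPTI-MEM, 5000 cells/well, rested 2 h then exposed to compounds in concentration-response for 18-24 h at 37 °C. Viability by CellTiter-Fluor fluorescence (Ex 405/Em 525) after 30 min; luciferase luminescence (BugLite, 15 min, RT) read afterwards.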
ATXN viability – cell viability loss in ATXN counter-screen. Potency, µM (top dose mostly 56.7 µM), actives largely listed as cytotoxic. hit rate 0.49% among 400,000. AID 651635. S2 cells (HEK-293 line with an ATXN2-luciferase reporter) viability, CellTiter-Fluor protease fluorescence, 24 h; further: nearly all actives have a fitted effect of over 40% in size
Nrf2 inh – Nrf2 pathway inhibition; A549 ARE-Fluc reporter, luciferase luminescence, 18-24 h; hit rate 2.1% among 360,000; Potency, µM (top dose mostly 46 µM), without a hit: at the top dose activity change, negative = inhibition, actives largely listed as inhibitors; further: on the % scale 0 is the no-effect control and ±100 the full control effect; nearly all actives have a fitted effect of over 60% in size
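Nrf2 activity is the BugLite luminescence, read 15 min after reagent at room temperature, following CellTiter-Fluor cytotoxicity readout (30 min, 37C). Compound titrations were applied for 18-24 h to 5000 A549 ARE_Fluc cells/well in 5% FBS OPTI-MEM.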
ATXN2 expr inh – inhibitors of ATXN2 expression; HEK-293 ATXN2-luciferase reporter, luminescence, 24 h; Potency, µM (series often up to 57 µM), for the others: at the highest dose activity change, negative = inhibition, hits mostly inhibitors; hit rate 0.72% among 360,000; AID 1745845; further: on the % scale 0 is the no-effect control and ±100 the full control effect; nearly all actives have a fitted effect of over 55% in size
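ATXN2-luciferase reporter cells (luciferase flanked by upstream and downstream ATXN2 gene portions) were treated 24 h at 37 °C with compounds at up to 57 uM. SteadyGlo luminescence gave expression; GF-AFC fluorescence gave viability.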
TGFb SMAD3 inh – inhibitors of TGF-b signaling; AID 588855; HepG2 CAGA-GFP TGF-b/SMAD3 reporter, GFP fluorescence, 18 h; TGF-beta stimulated, 500 pg/mL final; hit rate 1.2% among 410,000; Potency, µM (top dose mostly 46.1 µM), without a hit: at the top dose activity, negative = inhibition, most hits filed as inhibitors; further: on the % scale 0 is the no-effect control and ±100 the full control effect; nearly all actives have a fitted effect of over 65% in size
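Cell-based qHTS in HEPG2 carrying a CAGA-GFP Smad reporter; compounds added before 500 pg/mL final TGF-beta, 18 h incubation at 37 degrees C, GFP fluorescence quantified per cell by imaging cytometry.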
HepG2 viability – kills HepG2 cells in TGF-b inhibitor counter-screen; Potency, µM (titrated, usually from 46.1 µM), without a hit: at the highest dose activity change, negative = cytotoxicity, most hits filed as cytotoxic; HepG2 CAGA-GFP viability, ATP luminescence, 18 h; hit rate 0.76% among 410,000; AID 588856
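CellTiter-Glo luminescence gave cytotoxicity after 18 hours at 37 degrees C. The cells were HepG2 CAGA-GFP in 1% FBS DMEM, stimulated with 500 pg/mL TGF-beta after compound addition. %Activity was normalised to no-cell wells (complete cell-killing) and DMSO (no toxicity), and curves were fitted and classified.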
Active calls of the source: *; ! = a repeat was not active; [ ] = remark or other dose. Most compounds without a hit are left out; they make up all but 3.8% or so of the library. The call rests on the fitted dose curve; in most records, active means well fitted curve in the direction sought with a large enough effect; inconclusive means small, poorly fitted or top-dose-only effect, or another doubt; inactive means no such curve, though single readings can be large; an effect the other way counts as inactive or inconclusive. Potency means the concentration at half of the fitted maximal effect.

What do the screens show for `Cc1ccc2[nH]cc(C(O)c3c[nH]c4ccc(C)cc34)c2c1`?
TGFb SMAD3 inh: 10µM*; HepG2 viability: 10%

What do the screens show for `COc1ccc(-c2cc(C(F)(F)F)n3nc(C(=O)NCC45CC6CC(CC(C6)C4)C5)cc3n2)cc1`?
A549 tox: -10%; ATXN viability: inactive; Nrf2 inh: 15µM*; ATXN2 expr inh: 8%; TGFb SMAD3 inh: 6%; HepG2 viability: -18%

How did CCOC(=O)C1=C(CN(CC)Cc2ccccc2)NC(=O)NC1c1ccc(OC(C)C)cc1 (stereo not drawn) do in these assays?
A549 tox: inconclusive; ATXN viability: inconclusive; Nrf2 inh: 18µM*; ATXN2 expr inh: inconclusive; TGFb SMAD3 inh: 14µM*; HepG2 viability: -32%

How did CC(C)CN(CC(C)C)CC(O)COc1ccccc1Br (stereo not drawn) do in these assays?
A549 tox: 11%; ATXN viability: inactive; Nrf2 inh: 5%; ATXN2 expr inh: -28%; TGFb SMAD3 inh: 11µM*; HepG2 viability: 11µM*

How did Cc1ccc(NC(=O)CSc2nc(C)c(Cc3ccccc3)c(=O)[nH]2)cc1C do in these assays?
A549 tox: 9%; ATXN viability: inactive; Nrf2 inh: 5%; ATXN2 expr inh: -17%; TGFb SMAD3 inh: 8.9µM*; HepG2 viability: -21%

What do the screens show for `Cc1noc(NC(=O)c2c(-c3c(Cl)cccc3Cl)noc2C)c1[N+](=O)[O-]`?
A549 tox: -13%; ATXN viability: inactive; Nrf2 inh: 15µM*; ATXN2 expr inh: -21%; TGFb SMAD3 inh: -14%; HepG2 viability: -17%

How did CC(C)(C)c1nc(SCC(=O)NCc2ccco2)c2ccccc2n1 do in these assays?
A549 tox: 8%; ATXN viability: inactive; Nrf2 inh: 2%; ATXN2 expr inh: 1%; TGFb SMAD3 inh: 0%; HepG2 viability: -13%

How did COc1ccc(-c2onc(C)c2-c2cscn2)c(O)c1 do in these assays?
A549 tox: 3%; ATXN viability: inactive; Nrf2 inh: inconclusive; ATXN2 expr inh: -30%; TGFb SMAD3 inh: 0%; HepG2 viability: -11%

What do the screens show for `O=C(O)c1cccc(NC(=O)c2cccc(NC(=O)C3CCCO3)c2)c1` (stereo not drawn)?
A549 tox: -3%; ATXN viability: inactive; Nrf2 inh: -12%; ATXN2 expr inh: 8.9µM*; TGFb SMAD3 inh: -18%; HepG2 viability: 0%

How did CC(=O)N1c2ccc(S(=O)(=O)N3CCC(C(=O)N4CCCC(C)C4)CC3)cc2CC1C (stereo not drawn) do in these assays?
A549 tox: -8%; ATXN viability: inconclusive; Nrf2 inh: 16µM*; ATXN2 expr inh: -24%; TGFb SMAD3 inh: -1%; HepG2 viability: -12%

What do the screens show for `Cc1ccc(NC(=O)CCCN2C(=O)c3cccc4cccc(c34)C2=O)cc1`?
A549 tox: inconclusive; ATXN viability: inconclusive; Nrf2 inh: 15µM*; ATXN2 expr inh: inconclusive; TGFb SMAD3 inh: 13%; HepG2 viability: 26%

What do the screens show for `CCCCN(C)CCCNC(=O)C1CCN(c2nc3ccc(CC)cc3s2)CC1`?
A549 tox: -1%; Nrf2 inh: 10%[9.27 µM]; ATXN2 expr inh: inconclusive; TGFb SMAD3 inh: inconclusive; HepG2 viability: 14µM*

What do the screens show for `CCNc1nc(NCc2ccccc2)nc(SCC(=O)Nc2ccccc2)n1`?
A549 tox: -16%; ATXN viability: inactive; Nrf2 inh: 23µM*; ATXN2 expr inh: -10%; TGFb SMAD3 inh: inconclusive; HepG2 viability: -14%

How did Cc1cc(SCC(=O)N/N=C/c2ccc(O)cc2O)nc2ccccc12 do in these assays?
A549 tox: -2%; ATXN viability: inactive; Nrf2 inh: -3%; ATXN2 expr inh: 13µM*; TGFb SMAD3 inh: -11%; HepG2 viability: -12%

What do the screens show for `CCC1(C2CCN(Cc3cc4ccccc4o3)CC2)NC(=O)N(CC2COc3ccccc3O2)C1=O` (stereo not drawn)?
ATXN viability: inactive

How did CCOC(=O)c1c(NC(=O)c2noc3c2CC(C(C)(C)C)CC3)sc2c1CCCC2 (stereo not drawn) do in these assays?
A549 tox: 0%; Nrf2 inh: 9%; TGFb SMAD3 inh: 18%; HepG2 viability: 8%

What do the screens show for `Nc1nc(N)c(Cc2ccc(Cl)cc2Cl)c(N)n1`?
A549 tox: -14%; ATXN viability: inconclusive; Nrf2 inh: 18µM*; ATXN2 expr inh: -28%; TGFb SMAD3 inh: -4%; HepG2 viability: -15%

How did Cc1cc2ccccc2cc1C(=O)c1ccccc1 do in these assays?
A549 tox: 2%; ATXN viability: inactive; Nrf2 inh: inconclusive; ATXN2 expr inh: 8%; TGFb SMAD3 inh: 16%; HepG2 viability: -8%

How did Cc1cc2oc(=O)c(CC(=O)NCCCN(C)C)c(C)c2c2occ(C(C)(C)C)c12 do in these assays?
A549 tox: -6%; ATXN viability: 22µM*; Nrf2 inh: 16%; ATXN2 expr inh: -28%; TGFb SMAD3 inh: inconclusive; HepG2 viability: 22µM*

Results for COc1ccc(CN2CSC(=S)N(Cc3ccc(OC)cc3)C2)cc1 ?
A549 tox: -9%; ATXN viability: inconclusive; Nrf2 inh: -9%; TGFb SMAD3 inh: inconclusive; HepG2 viability: 13µM*

Results for OC[C@@H]1CN(Cc2ccc(F)cc2)C[C@H](n2cnc3c(Nc4ccccc4)ncnc32)O1 ?
ATXN viability: inactive; ATXN2 expr inh: 2%; TGFb SMAD3 inh: 1%; HepG2 viability: -30%

What do the screens show for `CCCc1nn2c(=O)cc(COC(=O)c3ccc(NC(=O)c4cccs4)cc3)nc2s1`?
A549 tox: -12%; TGFb SMAD3 inh: 11µM*; HepG2 viability: -23%

What do the screens show for `CN(C)S(=O)(=O)c1cccc(NC(=O)CSc2cccc3cccnc23)c1`?
A549 tox: -4%; Nrf2 inh: -3%; ATXN2 expr inh: inconclusive; TGFb SMAD3 inh: inconclusive; HepG2 viability: 16µM*

What do the screens show for `CC(C)(C)OC(=O)N1CCC(c2c(C(=O)N3CCN(c4ccccc4F)CC3)cnn2-c2ccccc2Cl)CC1`?
A549 tox: 3%; Nrf2 inh: -15%; TGFb SMAD3 inh: inconclusive; HepG2 viability: -12%
